Screening results deposited in PubChem BioAssay by National Center for Advancing Translational Sciences (NCATS).
Compounds with a hit are over-represented: about 2.2% of the library has one in this group of screens.
CCT chaperon mod: modulators of cytosolic chaperonin (CCT/TRiC) activity | purified chaperonin ATPase assay, HTRF ADP detection, 30 min | activity change, % (no concentration beside the values), hits read low | 0.3% of 360,000 active | AID 651819; in the data active means activity change below about -30%; further: on the % scale 0 is the no-effect control and ±100 the full control effect
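TRiC at 40 or 20 nM final (batch-dependent) in 30 mM Tris pH 7.4, 100 mM KCl, 5 mM MgCl2, 1 mM DTT, with compound at single 76 uM and 10 uM ATP, 30 min at 37 deg C. ADP detected by HTRF Transcreener, 665/615 ratio.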
GLP1R ag: agonists of human GLP-1 receptor; Potency, µM (titrated, usually from 45.6 µM), inactives show at the top dose activation, most hits filed as activators; HEK293 GLP-1R CRE-luciferase, luminescence, 4-6 h; cells express a hypersensitive GLP-1R form; AID 624172; 0.007% of 380,000 active; further: potency means the concentration at half of the fitted maximal effect; % of control where 0% means no effect
Target sequence (P43220 whole entry, looked up): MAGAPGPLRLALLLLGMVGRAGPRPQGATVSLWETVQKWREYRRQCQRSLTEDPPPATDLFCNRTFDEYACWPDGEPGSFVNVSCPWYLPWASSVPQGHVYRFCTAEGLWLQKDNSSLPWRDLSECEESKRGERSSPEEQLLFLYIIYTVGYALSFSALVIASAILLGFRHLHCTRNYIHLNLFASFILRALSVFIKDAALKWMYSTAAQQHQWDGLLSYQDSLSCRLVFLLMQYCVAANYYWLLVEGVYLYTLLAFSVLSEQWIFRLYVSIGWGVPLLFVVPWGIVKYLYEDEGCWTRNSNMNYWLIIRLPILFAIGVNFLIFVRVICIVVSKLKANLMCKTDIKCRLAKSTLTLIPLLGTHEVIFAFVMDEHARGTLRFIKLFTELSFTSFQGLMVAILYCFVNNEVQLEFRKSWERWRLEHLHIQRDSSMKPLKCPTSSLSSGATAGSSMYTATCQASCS
uPA generation: blocks generation of uPA at the cell surface | cell surface uPA generation assay, qHTS | Potency, µM (doses to about 38.3 µM), without a hit: at the highest dose activity change, negative = inhibition, actives largely listed as inhibitors | 0.31% of 330,000 active; active means well fitted inhibition curve with a large enough effect; inconclusive means small, poorly fitted or top-dose-only effect; inactive means no such curve, though single readings can be large or run the other way; tested in mouse RAW 264.7 cells; further: potency means the concentration at half of the fitted maximal effect; on the % scale 0 is the no-effect control and ±100 the full control effect; nearly all actives have a fitted effect of over 55% in size
GLP1R inv ag: GLP-1 receptor (human) inverse agonism | 1.6% of 410,000 active | P43220 | Potency, µM (doses to about 38.3 µM), for the others: at the top dose activity change, negative = inhibition, most hits filed as inhibitors | HEK293 GLP-1R CRE-luciferase, luminescence, 24 h; GLP-1R form is constitutively active; further: potency means the concentration at half of the fitted maximal effect; on the % scale 0 is the no-effect control and ±100 the full control effect; nearly all actives have a fitted effect of over 55% in size
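Readout was luciferase luminescence, measured 12 min after detection reagent at room temperature. Beforehand, GLP-1R reporter HEK293 cells had sat 12 h, then received compounds for 24 hr at 37 deg C.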
MmCpn inh: blocks the Methanococcus maripaludis chaperonin Mm-Cpn | purified Mm-Cpn ATPase, ADP Transcreener TR-FRET | Potency, µM (doses to about 76.9 µM), for inactives: at the highest dose activity, negative = inhibition, usual class: inhibitors | 0.031% of 330,000 active | AID 504842; further: potency means the concentration at half of the fitted maximal effect; on the % scale 0 is the no-effect control and ±100 the full control effect; nearly all actives have a fitted effect of over 80% in size
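ATP (10 uM final) was added to archaeal chaperonin (25 nM final) after 10 min exposure to test compound at 37°C; after 30 min further incubation, ADP was detected by competitive TR-FRET.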
HEK293 tox: cytotoxic in the GLP-1 receptor inverse agonist counter-screen. HEK293 cAMP-luciferase reporter cells, luminescence, 24 h. Potency, µM (top dose mostly 38.3 µM), without a hit: top-dose activity change, negative = inhibition, most hits filed as inhibitors. 0.13% of 410,000 active. AID 624418;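 further: loss of luciferase light is scored as toxicity; potency means the concentration at half of the fitted maximal effect; on the % scale 0 is the no-effect control and ±100 the full control effect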
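Seeding density was 200 cells/uL; after overnight-length (12 h) culture, 23 nL compounds went on for 24 h at 37 °C. Readout used a luciferase detection reagent, luminescence taken after 12 min at room temperature.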
An asterisk follows results filed as active; i = inactive; ? = inconclusive; . = no result shown; [ ] = another dose, or the depositor's remark. Unless noted, the call rests on the fitted dose curve; in most records, active means well fitted curve in the direction sought with a large enough effect; inconclusive means small, poorly fitted or top-dose-only effect, or another doubt; inactive means no such curve, though single readings can be large; an effect the other way counts as inactive or inconclusive.

SMILES	CCT chaperon mod	GLP1R ag	uPA generation	GLP1R inv ag	MmCpn inh	HEK293 tox
COc1ccc(N(C)C(=O)Cn2cc(S(=O)(=O)N3CCN(c4ccccc4F)CC3)c3ccccc3c2=O)c(OC)c1	.	1.0%	.	?	.	-1.7%
COc1ccc(-c2csc3ncnc(Oc4cccc5ccc(C)nc45)c23)cc1	-1.9	-1.7%	15.1%	10µM*	?	-4.6%
CCOC(=O)C1CCN(C(=O)Cn2nc(CC)n3c(cc4sccc43)c2=O)CC1	.	.	.	?	.	-5.6%
Cc1ccc(N(CC(=O)N2CCN(c3cc(C)ccc3C)CC2)S(=O)(=O)c2c(C)nn(C)c2C)cc1	.	-4.6%	.	?	.	-23.2%
Cc1cc2nc(-c3ccc[nH]c3=O)[nH]c2cc1C	-0.4	15.9%	0.891µM*	3.55µM*	-6.8%	73.9%
O=c1c(-c2ccc(O)cc2)coc2cc(OC3OC(CO)C(O)C(O)C3O)cc(O)c12 (stereo not drawn)	1.5	7.6%	4.47µM*	-10.6%	1.2%	-17.8%
CCCn1cc(S(=O)(=O)c2cccc(Cl)c2)c(=O)c2cc(F)c(N3CCOCC3)cc21	.	.	.	10.5%	.	-3.2%
COc1ccc(-n2c(CC3C(=O)N(C)c4ccc(C)cc43)nc3ccccc3c2=O)cc1 (stereo not drawn)	.	.	.	-29.5%	.	-11.3%
CCc1ccc(Sc2cc(C(=O)NCc3cccc(OC)c3)c3ccccc3n2)cc1	.	-7.3%	.	10µM*	.	-7.4%
CC(/C=N/NC(=O)Cn1nccc1C)=C\c1ccc(C(C)C)cc1	0.6	13.1%	5.8%	11.2µM*	1.6%	-1.1%
O=C(NC1CCCCC1)C(c1ccc(C(F)(F)F)cc1)n1c(=O)c(-c2cc3ccccc3[nH]2)nc2ccccc21 (stereo not drawn)	.	.	.	2.51µM*	.	i
CCOC(=O)c1cn2nc(N3CCCC3)ccc2n1	0.2	-29.7%	-8.5%	5.62µM*	0.2%	15.2%
Fc1cccc(CSc2ccc3nnc(-c4cccnc4)n3n2)c1	-30.3*	5.5%	-3.8%	30.6%[7.66 µM]	-0.6%	8.8%[7.66 µM]
COc1ccc(CN2CCC(CO)(Cc3ccccc3C(F)(F)F)CC2)c(F)c1	-1.6	-2.2%	5.1%	8.91µM*	-6.0%	?
Cc1cc(C)cc(NC(=O)CCN2C(=O)c3ccccc3Sc3ncccc32)c1	.	.	.	-8.2%	.	?
CCOc1ccc(Br)cc1C1=CC(=O)C[C@H](c2ccc(OC)cc2)C1	-1.4	25.2%	2.82µM*	?	-6.5%	-13.5%
O=C(Nc1ccc(S(=O)(=O)NC2=NCCCCC2)cc1)c1cccs1	1.1	6.2%	10.7%	5.6%	-3.1%	-4.0%
CSc1cccc(NC(=O)C2CCN(S(=O)(=O)c3ccc4c(c3)CCCN4C(=O)C3CCC3)CC2)c1	.	.	.	-27.8%	.	1.8%
CCCCN1CC(COCc2ccccc2)Oc2cccc(Oc3ccc(C)cc3)c2S1(=O)=O (stereo not drawn)	-1.4	4.7%	11.4%	7.94µM*	.	0.8%
C=CCN1C(=O)/C(=C/N(C)C)S/C1=N\S(=O)(=O)c1cccs1	1.1	10.1%	.	9.1%	.	-6.1%
O=C(OCc1cn([C@@H]2CN(C(=O)C3CCCCC3)[C@@H](c3ccccc3)C[C@H]2O)nn1)c1ccccc1	1.5	-4.1%	.	-3.8%	.	-12.5%
COc1ccc(/C=C2\SC(=S)N(CCCC(=O)N3CCN(C)CC3)C2=O)cc1	-2.4	2.8%	-3.6%	?	-0.3%	?
CCCCC(c1nnnn1CC1CCCO1)N1CCN(c2nc3ccccc3s2)CC1 (stereo not drawn)	0.1	5.9%	-2.9%	10µM*	0.0%	-2.4%
CCc1ccc(OCCCSc2nc(-c3ccc(C(C)(C)C)cc3)nc3cc(=O)[nH]n23)cc1	.	.	.	7.4%	.	0.3%
CCCCCN1C(C(=O)c2ccccc2)=C(OC(=O)CC)c2ccccc2S1(=O)=O	.	.	.	12.6µM*	.	-12.5%
O=C(CSc1cccc2cccnc12)N1CCCC1	1.9	-44.5%	1.9%	0.501µM*	-0.9%	0.708µM*
Cc1cnc(NC(=O)Nc2ccc(Cl)cc2)s1	-0.6	9.0%	2.24µM*	?	-1.1%	2.5%
